Our source for the Potency and activation values is PubChem BioAssay (Tox21).

A number with no mark means an inactive call. Where a call stands in place of a potency, no number is given. Calls of active or inactive are those of the source. Calls follow the shape of the full dose curve.

Muscarinic acetylcholine receptor M1 (Homo sapiens), sequence (P11229 whole entry, looked up): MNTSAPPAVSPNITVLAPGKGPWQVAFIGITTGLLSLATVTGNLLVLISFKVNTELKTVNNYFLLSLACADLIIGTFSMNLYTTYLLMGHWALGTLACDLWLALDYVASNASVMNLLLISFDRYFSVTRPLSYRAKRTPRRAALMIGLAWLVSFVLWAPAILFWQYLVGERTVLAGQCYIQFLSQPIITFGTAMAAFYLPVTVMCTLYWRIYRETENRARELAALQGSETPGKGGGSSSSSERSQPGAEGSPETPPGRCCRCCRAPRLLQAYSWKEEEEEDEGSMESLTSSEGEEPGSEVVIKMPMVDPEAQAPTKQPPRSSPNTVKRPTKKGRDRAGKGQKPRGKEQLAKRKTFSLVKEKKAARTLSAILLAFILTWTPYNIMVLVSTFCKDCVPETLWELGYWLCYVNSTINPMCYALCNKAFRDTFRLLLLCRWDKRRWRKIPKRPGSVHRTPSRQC

In the assay the target is Muscarinic acetylcholine receptor M1 (Homo sapiens) (UniProt P11229). The experiment in a line: Cholinergic receptor muscarinic 1 (CHRM1) small molecule agonists, cell-based qHTS assay (AID 1963589). Also: nearly all actives have a fitted effect of over 35% in size. Particulars: CHRM1-CHO cells, agonist mode, calcium flux fluorescence; series mostly up to 76.8 µM. An excerpt:
National Center for Advancing Translational Sciences [NCATS]
Division of Preclinical Innovation [DPI]
U.S. Environmental Protection Agency [EPA]
National Institutes of Environmental Health Sciences [NIEHS]
National Toxicology Program [NTP]
U.S. Food and Drug Administration [FDA]
The CHRM1 is a muscarinic receptor. This receptor plays a crucial role in learning and memory processes and has long been identified as a promising therapeutic target for the improvement of cognitive decline in Alzheimer's disease (AD). The CHRM1-CHO cell line stably expressing human muscarinic acetylcholine receptor M1 (CHRM1) can be used for screening agonists and antagonists of interactions between CHRM1 and its ligands. The CHRM1-CHO Calcium Flux Assay is a homogeneous fluorescence-based assay for detecting the intracellular calcium level using FDSS kinetic plate reader system.
CHRM1-CHO cells were dispensed at 1000 cells/3uL/well in 1536-well black-clear bottom plates using a Multidrop Dispenser. After the assay plates were incubated at a 37 C/5% CO2 incubator for 18 h, 3 uL of Dye Loading Buffer was transferred to the assay plate by a Flying Reagent Dispenser. The assay plates were incubated at 37 C for 1h. For agonist mode, 23 nL of compounds dissolved in DMSO, positive controls or DMSO only was transferred to the assay plate by a pin tool. […] Each test compound was measured at 15 concentrations in three independent runs.
In general terms: In qHTS, concentration-response curves come from the screen itself.
With `NCc1ccco1`, the Potency result was “inactive”.
Still for that read-out and setting: next, `CCNC(=O)N1CCN(CCCC(c2ccc(F)cc2)c2ccc(F)cc2)CC1`: “inactive”; `CO[Si](CCC1CCC2OC2C1)(OC)OC` (stereo not given): “inactive”.
With `Cc1ccc(CCn2c3c(c4cc(Cl)ccc42)CN(C)CC3)cn1`, the Potency entry was “inactive”.
On to `c1ccc(-c2nn[nH]n2)cc1`, for which the Potency entry was “inactive”.
The same measure, in the same setting: then `CCCCCCC(O)CCOC(C)=O` (stereo not given), with “inactive”.
Still for that read-out and setting: next, `CCCc1nc2c(C)cc(-c3nc4ccccc4n3C)cc2n1Cc1ccc(-c2ccccc2C(=O)O)cc1`: “inactive”; `COC(=O)NN`: “inactive”.
The same measure, in the same setting: then `c1ccc(CNc2ncnc3nc[nH]c23)cc1`, with “inactive”; and `CC(C(=O)O)c1ccc2c(c1)CC(=O)c1ccccc1S2` (stereo not given), with “inactive”.
On to `CN(C)Cc1ccccc1`, for which the Potency entry was “inactive”.
Same read-out and setting: next, `CCCCCCCCCCCC`: “inactive”; `CCCCC/C=C\CCC=O`: “inactive”; `CCCCCCCCOC(C)=O`: “inactive”.
Same read-out and setting: next, `CC(=O)[C@H]1CC[C@H]2[C@@H]3C=CC4=CC(=O)CC[C@@]4(C)[C@@H]3CC[C@]12C`: “inactive”; `CCOC(=O)/C=C/C(=O)OCC`: “inactive”.
Same read-out and setting: then `CNS(=O)(=O)CCc1ccc2[nH]cc(C3CCN(C)CC3)c2c1`, with “inactive”; and `OC[C@@H](O)[C@@H](O)CO`, with “inactive”; and `C1OCOCO1`, with “inactive”.
In the case of `COc1ccc(C)cc1[N+](=O)[O-]`, the Potency entry is “inactive”.
`CC[C@@]1(O)C(=O)OCc2c1cc1n(c2=O)Cc2c-1nc1ccccc1c2/C=N/OC(C)(C)C`: the Potency entry is “inactive”.
Still for that read-out and setting: then `CCOC(=O)NNc1ccc(N(CC)CC(C)O)nn1` (stereo not given), with “inactive”; and `CCN(CC)CCSC(=O)C(c1ccccc1)c1ccccc1`, with “inactive”.
On the same count and under the same terms, next, `O=C1N(c2ccccc2)c2ccccc2C1(Cc1ccncc1)Cc1ccncc1`: “inactive”.
As for `C=C(C)C(=O)OCCN(C)C`, the Potency result was “inactive”.
Still for that read-out and setting: next, `CCC1CCC(CCC(=O)O)C1` (stereo not given): “inactive”.
The same measure, in the same setting: then `CC(C)=CCC/C(C)=C/CC/C(C)=C/C(=O)OCC(=O)[C@@]1(O)CC[C@H]2[C@@H]3CCC4=CC(=O)C=C[C@]4(C)[C@H]3[C@@H](O)C[C@@]21C`, with “inactive”.
For `O=C(O)CP(=O)(O)O`, the Potency entry is “inactive”.
`CCCCC(=O)OCC(=O)[C@H]1[C@H](C)C[C@H]2[C@@H]3C[C@H](F)C4=CC(=O)C=C[C@]4(C)[C@@]3(F)[C@@H](O)C[C@@]21C`: the Potency entry is “inactive”.
As for `C/C(=C(\CCOP(=O)(O)O)SC(=O)c1ccccc1)N(C=O)Cc1cnc(C)nc1N`, the activation was -0.572% [at 6.97 µM].
`C/C=C/C=C/COC(=O)C(C)C`: the Potency entry is “inactive”.
On the same count and under the same terms, next, `FC(F)OC(Cl)C(F)(F)F` (stereo not given): “inactive”; `Clc1cc(Cl)c(-c2c(Cl)c(Cl)cc(Cl)c2Cl)cc1Cl`: “inactive”.
Take `Cn1cccc1`: the Potency entry is “inactive”.
On the same count and under the same terms, then `Cc1c(N)cccc1Cl`, with “inactive”.
Still for that read-out and setting: next, `Cc1cc(SC2=C(O)C[C@@](CCc3ccc(N)cc3)(C(C)C)OC2=O)c(C(C)(C)C)cc1CO`: “inactive”; `Cc1cc(O)c(C(C)(C)C)cc1C(C)(C)C`: “inactive”; `CCCCCCCC1CCCC1=O` (stereo not given): “inactive”.
Same read-out and setting: next, `CCCCOC(=O)/C=C\C(=O)OCCCC`: “inactive”; `CCN(CC)c1ccc(N)cc1`: “inactive”.
